# Results published in PMC11062922 (Nature Chemical Biology, 2023).
# Like-named read-outs stand apart in the source and are kept apart here.
# Experiments:
# AAK1 = settings: read-out: apparent Kd, n = 1
# AURKA = settings: read-out: apparent Kd, n = 1
substance,measurement,setting,value
Lestaurtinib,potency estimated from few doses,"AAK1; compound concentrations:100 nM and 1000 nM (sheet 'Lestaurtinib' of Supplementary Table 1),run:Lestaurtinib_02606_R2,Plate:MR019",73.7 nM
same,potency estimated from few doses,"AAK1; compound concentrations:100 nM and 1000 nM (sheet 'Lestaurtinib' of Supplementary Table 1),run:Lestaurtinib_02624_R1,Plate:MR020",52 nM
same,potency estimated from few doses,"AAK1; compound concentrations:100 nM and 1000 nM (sheet 'Lestaurtinib' of Supplementary Table 1),run:Lestaurtinib_02624_R2,Plate:MR020",66.6 nM
same,potency estimated from few doses,"AAK1; compound concentrations:100 nM and 1000 nM (sheet 'Lestaurtinib' of Supplementary Table 1),run:Lestaurtinib_02624_R3,Plate:MR020",69.8 nM
same,potency estimated from few doses,"AAK1; compound concentrations:100 nM and 1000 nM (sheet 'Lestaurtinib' of Supplementary Table 1),run:Lestaurtinib_02724_R1,Plate:MR021",69.4 nM
same,potency estimated from few doses,"AAK1; compound concentrations:100 nM and 1000 nM (sheet 'Lestaurtinib' of Supplementary Table 1),run:Lestaurtinib_02741_R2,Plate:MR023",113 nM
same,potency estimated from few doses,"AAK1; compound concentrations:100 nM and 1000 nM (sheet 'Lestaurtinib' of Supplementary Table 1),run:Lestaurtinib_02741_R3,Plate:MR023",89.7 nM
same,potency estimated from few doses,"AAK1; compound concentrations:100 nM and 1000 nM (sheet 'Lestaurtinib' of Supplementary Table 1),run:Lestaurtinib_02748_R1,Plate:MR024",64.3 nM
same,potency estimated from few doses,"AAK1; compound concentrations:100 nM and 1000 nM (sheet 'Lestaurtinib' of Supplementary Table 1),run:Lestaurtinib_02748_R2,Plate:MR024",53.8 nM
same,potency estimated from few doses,"AAK1; compound concentrations:100 nM and 1000 nM (sheet 'Lestaurtinib' of Supplementary Table 1),run:Lestaurtinib_02748_R3,Plate:MR024",68.7 nM
same,potency estimated from few doses,"AAK1; compound concentrations:100 nM and 1000 nM (sheet 'Lestaurtinib' of Supplementary Table 1),run:Lestaurtinib_02752_R1,Plate:MR025",98.6 nM
same,potency estimated from few doses,"AAK1; compound concentrations:100 nM and 1000 nM (sheet 'Lestaurtinib' of Supplementary Table 1),run:Lestaurtinib_02765_R3,Plate:MR026",84.5 nM
same,potency estimated from few doses,"AAK1; compound concentrations:100 nM and 1000 nM (sheet 'Lestaurtinib' of Supplementary Table 1),run:Lestaurtinib_02766_R1,Plate:MR027",55 nM
same,potency estimated from few doses,"AAK1; compound concentrations:100 nM and 1000 nM (sheet 'Lestaurtinib' of Supplementary Table 1),run:Lestaurtinib_02768_R3,Plate:MR028",80.1 nM
same,potency estimated from few doses,"AAK1; compound concentrations:100 nM and 1000 nM (sheet 'Lestaurtinib' of Supplementary Table 1),run:Lestaurtinib_02795_R1,Plate:MR022",81.4 nM
same,potency estimated from few doses,"AAK1; compound concentrations:100 nM and 1000 nM (sheet 'Lestaurtinib' of Supplementary Table 1),run:Lestaurtinib_02795_R3,Plate:MR022",154 nM
same,potency estimated from few doses,"AAK1; compound concentrations:100 nM and 1000 nM (sheet 'Lestaurtinib' of Supplementary Table 1),run:Lestaurtinib_02802_R1,Plate:MR029",67.9 nM
same,potency estimated from few doses,"AAK1; compound concentrations:100 nM and 1000 nM (sheet 'Lestaurtinib' of Supplementary Table 1),run:Lestaurtinib_02802_R2,Plate:MR029",50.7 nM
same,potency estimated from few doses,"AAK1; compound concentrations:100 nM and 1000 nM (sheet 'Lestaurtinib' of Supplementary Table 1),run:Lestaurtinib_02896_R1,Plate:MR030",73.7 nM
same,potency estimated from few doses,"AAK1; compound concentrations:100 nM and 1000 nM (sheet 'Lestaurtinib' of Supplementary Table 1),run:Lestaurtinib_02896_R3,Plate:MR030",71.3 nM
same,potency estimated from few doses,"AAK1; compound concentrations:100 nM and 1000 nM (sheet 'Lestaurtinib' of Supplementary Table 1),run:Lestaurtinib_03172_R2,Plate:MR031",56 nM
same,potency estimated from few doses,"AAK1; compound concentrations:100 nM and 1000 nM (sheet 'Lestaurtinib' of Supplementary Table 1),run:Lestaurtinib_03172_R3,Plate:MR031",66.8 nM
same,potency estimated from few doses,"AAK1; compound concentrations:100 nM and 1000 nM (sheet 'Lestaurtinib' of Supplementary Table 1),run:Lestaurtinib_03252_R1,Plate:MR032",96.3 nM
same,potency estimated from few doses,"AAK1; compound concentrations:100 nM and 1000 nM (sheet 'Lestaurtinib' of Supplementary Table 1),run:Lestaurtinib_03260_R1,Plate:MR033",73.1 nM
same,potency estimated from few doses,"AAK1; compound concentrations:100 nM and 1000 nM (sheet 'Lestaurtinib' of Supplementary Table 1),run:Lestaurtinib_03260_R2,Plate:MR033",77.8 nM
same,potency estimated from few doses,"AURKA; compound concentrations:100 nM and 1000 nM (sheet 'Lestaurtinib' of Supplementary Table 1),run:Lestaurtinib_02339_R1,Plate:MR001",20 nM
same,potency estimated from few doses,"AURKA; compound concentrations:100 nM and 1000 nM (sheet 'Lestaurtinib' of Supplementary Table 1),run:Lestaurtinib_02339_R2,Plate:MR001",18 nM
same,potency estimated from few doses,"AURKA; compound concentrations:100 nM and 1000 nM (sheet 'Lestaurtinib' of Supplementary Table 1),run:Lestaurtinib_02339_R3,Plate:MR001",18.4 nM
same,potency estimated from few doses,"AURKA; compound concentrations:100 nM and 1000 nM (sheet 'Lestaurtinib' of Supplementary Table 1),run:Lestaurtinib_02364_R2,Plate:MR002",21.3 nM
same,potency estimated from few doses,"AURKA; compound concentrations:100 nM and 1000 nM (sheet 'Lestaurtinib' of Supplementary Table 1),run:Lestaurtinib_02367_R1,Plate:MR003",16.3 nM
same,potency estimated from few doses,"AURKA; compound concentrations:100 nM and 1000 nM (sheet 'Lestaurtinib' of Supplementary Table 1),run:Lestaurtinib_02367_R2,Plate:MR003",18.4 nM
same,potency estimated from few doses,"AURKA; compound concentrations:100 nM and 1000 nM (sheet 'Lestaurtinib' of Supplementary Table 1),run:Lestaurtinib_02367_R3,Plate:MR003",18.1 nM
same,potency estimated from few doses,"AURKA; compound concentrations:100 nM and 1000 nM (sheet 'Lestaurtinib' of Supplementary Table 1),run:Lestaurtinib_02381_R3,Plate:MR004",17.5 nM
same,potency estimated from few doses,"AURKA; compound concentrations:100 nM and 1000 nM (sheet 'Lestaurtinib' of Supplementary Table 1),run:Lestaurtinib_02407_R1,Plate:MR005",16.3 nM
same,potency estimated from few doses,"AURKA; compound concentrations:100 nM and 1000 nM (sheet 'Lestaurtinib' of Supplementary Table 1),run:Lestaurtinib_02407_R2,Plate:MR005",18.3 nM
same,potency estimated from few doses,"AURKA; compound concentrations:100 nM and 1000 nM (sheet 'Lestaurtinib' of Supplementary Table 1),run:Lestaurtinib_02407_R3,Plate:MR005",18.2 nM
same,potency estimated from few doses,"AURKA; compound concentrations:100 nM and 1000 nM (sheet 'Lestaurtinib' of Supplementary Table 1),run:Lestaurtinib_02422_R1,Plate:MR006",15.3 nM
same,potency estimated from few doses,"AURKA; compound concentrations:100 nM and 1000 nM (sheet 'Lestaurtinib' of Supplementary Table 1),run:Lestaurtinib_02422_R2,Plate:MR006",7.4 nM
same,potency estimated from few doses,"AURKA; compound concentrations:100 nM and 1000 nM (sheet 'Lestaurtinib' of Supplementary Table 1),run:Lestaurtinib_02437_R1,Plate:MR007",20.9 nM
same,potency estimated from few doses,"AURKA; compound concentrations:100 nM and 1000 nM (sheet 'Lestaurtinib' of Supplementary Table 1),run:Lestaurtinib_02437_R2,Plate:MR007",21.8 nM
same,potency estimated from few doses,"AURKA; compound concentrations:100 nM and 1000 nM (sheet 'Lestaurtinib' of Supplementary Table 1),run:Lestaurtinib_02437_R3,Plate:MR007",3.54 nM
same,potency estimated from few doses,"AURKA; compound concentrations:100 nM and 1000 nM (sheet 'Lestaurtinib' of Supplementary Table 1),run:Lestaurtinib_02438_R1,Plate:MR008",15.4 nM
